KB-3-1 cytotox: KB-3-1 parental cell cytotoxicity | KB-3-1 viability, CellTiter-Glo ATP luminescence, 72 h | Potency, µM (highest dose often 46.1 µM), most hits filed as cytotoxic | actives 1.4% (n = 400,000); further: on the % scale 0 is the no-effect control and ±100 the full control effect; nearly all actives have a fitted effect of over 60% in size
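Screening of KB-3-1 cells (DMEM, 10% FBS, phenol-red free) ran from lowest to highest compound concentration; after 72 h at 37 °C viability was read luminescently and curves fitted.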
KB-V1 cytotox: KB-V1 MDR subline cytotoxicity | KB-V1 MDR cells viability, CellTiter-Glo, 72 h | Potency, µM (highest dose often 46.1 µM), actives largely listed as cytotoxic | actives 3.4% (n = 400,000); further: on the % scale 0 is the no-effect control and ±100 the full control effect; nearly all actives have a fitted effect of over 60% in size
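In this primary screen, KB-V1 cells overexpressing P-gp are incubated with library compounds (lowest to highest concentration) for 72 h at 37 degrees C before a luminescent ATP viability read.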
ELG1 repair inh: blocks ELG1-dependent DNA repair in HEK293T cells; HEK293T ELG1-luciferase reporter, luminescence, 16 h; DNA damage induced by 5-fluorouridine; Potency, µM (doses to about 46.1 µM), for inactives: at the highest dose activity change, negative = inhibition, hits mostly inhibitors; actives 2.3% (n = 330,000); AID 504467; further: on the % scale 0 is the no-effect control and ±100 the full control effect; nearly all actives have a fitted effect of over 55% in size
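Reporter activity after DNA damage by 5-fluorouridine is monitored. Compound-treated cells incubate 16 hr at 37 °C, then ONE-Glo is added for 30 min before luminescence reading.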
SW480 rerep: inducers of DNA re-replication in SW480 colon cancer cells. Potency, µM (top dose mostly 46.1 µM), without a hit: at the top dose re-replication activation, most hits filed as activators. SW480 DNA re-replication, Hoechst DNA content imaging, 48 h. actives 1.8% (n = 340,000). AID 624297; further: % of control where 0% means no effect; nearly all actives have a fitted effect of over 55% in size
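Per well, 250 cells were exposed to pinned compound for 48 hr. Nuclear DNA was visualised with Hoechst (40 min, 37 C) and total object intensity recorded by fluorescence scanning.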
MCF10A rerep: induces DNA re-replication in MCF 10a normal breast cells; MCF 10A DNA re-replication, Hoechst nuclear intensity, 48 h; Potency, µM (titrated, usually from 46.1 µM), without a hit: top-dose activity, positive = re-replication, usual class: activators; actives 2.9% (n = 350,000); further: % of control where 0% means no effect; nearly all actives have a fitted effect of over 50% in size
* hit, by the source's call; i = inactive; ? = inconclusive; nt = no result given; [ ] = dose if it differs, or a comment. An excerpt weighted towards active compounds, which were near 8.1% of everything screened. The call rests on the fitted dose curve; in most records, active means well fitted curve in the direction sought with a large enough effect; inconclusive means small, poorly fitted or top-dose-only effect, or another doubt; inactive means no such curve, though single readings can be large; an effect the other way counts as inactive or inconclusive. Potency means the concentration at half of the fitted maximal effect.

SMILES | KB-3-1 cytotox | KB-V1 cytotox | ELG1 repair inh | SW480 rerep | MCF10A rerep
O=C(N/N=C/c1coc2ccc(Cl)cc2c1=O)c1cc(O)cc(O)c1 | i | i | ? | -1% | 7%
CNC(=O)COC(=O)/C=C/c1cn(-c2ccccc2)nc1-c1ccc2c(c1)OCCO2 | i | i | ? | -5% | -7%
CCOC(=O)c1c(C)[nH]c(C)c1S(=O)(=O)NCC(=O)Nc1ccc(C)cc1C | i | i | nt | nt | nt
COCCNC(=O)c1c(N)n(/N=C/c2cccs2)c2nc3ccccc3nc12 | i | i | ? | 5.8µM* | ?
O=C(C=Cc1cccnc1)c1ccccc1 | ? | ? | nt | 12% | ?
CCc1ccc(/C([O-])=C(/C(=S)NCCN2CCOCC2)[n+]2ccccc2)cc1 | i | i | 13% | -4% | 6.5µM*
Cn1cc([N+](=O)[O-])c(C(=O)Nc2cc(Oc3ccccc3)cc([N+](=O)[O-])c2)n1 | ? | ? | ? | 4.1µM* | 2.9µM*
Cc1[nH]c2ccccc2c1/C=C/c1ccc2ccccc2n1 | i | ? | nt | nt | nt
COc1cc2c(cc1OC)C(COc1ccc([N+](=O)[O-])cc1)N(C(C)=O)CC2 (stereo not given) | 16µM* | ? | 8.2µM* | -1% | -3%
COc1ccc(NC(=O)c2ccc(=O)[nH]c2)cc1S(=O)(=O)N1CCCCC1 | nt | nt | 16% | -2% | 0%
O=C(CN(Cc1ccccc1)S(=O)(=O)c1ccc2c(c1)OCCO2)Nc1ccc2c(c1)OCCO2 | i | ? | ? | 14% | ?
Nc1cnccn1 | i | i | nt | nt | nt
Cc1ccc(Nc2nc(N)nc(CSC(=S)N3CCN(c4ccccc4)CC3)n2)cc1 | i | 16µM* | ? | 2% | 6%
N#CC1(C#N)CC(C=O)=C(N)C1(C#N)CC(=O)C12CC3CC(CC(C3)C1)C2 (stereo not given) | i | i | 16µM* | ? | 18µM*
C/C(=N\NC(=O)C1(C)CC1(Br)Br)c1ccc(NC(=O)c2ccc(C)o2)cc1 (stereo not given) | ? | 21µM* | ? | 2% | ?
CC1Cc2cc(S(=O)(=O)NCc3ccccc3Cl)ccc2N1C(=O)C1CCC1 (stereo not given) | 23µM* | ? | nt | nt | nt
CN1CC(c2ccc(Cl)c(Cl)c2)[C@@]2(COc3ccccc3C2=O)[C@@]12C(=O)Nc1ccccc12 (stereo not given in full) | ? | 9.2µM* | -7% | ? | 16µM*
O=[N+]([O-])c1ccc(O)c(/C=N/Nc2ccccn2)c1 | ? | i | ? | 1.3µM* | ?
O=C(COC(=O)c1ccccc1O)NNC(=O)c1ccc(Br)cc1 | i | i | -2% | -1% | 0%
CC(=O)NC(c1ccc(Cl)cc1Cl)c1ccc2cccnc2c1O (stereo not given) | ? | i | ? | 11% | ?
C=CCSc1nnc(NC(=O)c2cccc(S(=O)(=O)N(C)c3ccccc3)c2)s1 | i | 16µM* | -7% | -1% | ?
CC(=O)Nc1ccc(S(=O)(=O)N2CCN(C(=O)c3ncoc3-c3cccc(F)c3)CC2)cc1 | i | i | ? | -4% | 2%
CCC(=O)N1CCCC(C)(C(=O)NS(=O)(=O)c2cccs2)C1 (stereo not given) | i | i | nt | nt | nt
O=C(CCC(=O)N1CCN(S(=O)(=O)c2ccccc2Cl)CC1)c1ccccc1 | i | i | -27% | ? | 7%
COc1ccc(-c2ccc(SC)nn2)cc1 | 8.2µM* | 9.2µM* | ? | -2% | -3%
COc1ccc(OC)c(NC(=O)Cc2coc3cc(C)cc(C)c23)c1 | i | 16µM* | ? | 2% | 13%
O=C(NNC(=O)c1ccccc1O)c1ccc(Br)cc1 | i | i | ? | 2.9µM* | -8%
Cc1ccc(Cl)cc1NC(=O)Cn1c(=O)n(CCCS(=O)(=O)C2CCCCC2)c(=O)c2ccccc21 | i | i | nt | nt | nt
O=C(NCc1ccc(Cl)cc1)c1cccc2c1C(=O)N(CC1CCCO1)C2 (stereo not given) | i | ? | ? | -9% | 4%

Screening data as filed in PubChem.
